Hits are enriched below; roughly 1.8% of the tested compounds scored in any of these assays.
Phagocyt inh – inhibitors of macrophage phagocytosis, primary screen, imaging, J774A.1 cells, IgG beads | 110,000 tested, 0.07% active | inhibition, % at 5 µM | J774A.1 macrophage IgG-bead phagocytosis;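 active = inhibition above the mean of the plate negative controls plus 5 SD, cut at about 13% in these data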;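 also: phagocytic index as fraction of beads internalized from green versus red external bead signal; plate controls were DMSO negative control for no effect and cytochalasin-D positive control for full effect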
Measles CPE – compounds protecting cells from measles virus cytopathic effect, primary screen, measles RdRp inhibitor project, single point, MLSMR library, absorbance; Measles virus-infected cells, CPE protection; protection (pct of control), % at 4 µM; 140,000 tested, 1.5% active; in the data active = protection mostly above about 24%, no sharp cut-off; inactive = mostly below about 26%
sdo1 growth – growth rescue of sdo1-depleted yeast, primary screen, S. cerevisiae, bone marrow failure model. S. cerevisiae sdo1-depleted JHY4D growth rescue, OD600 30 h; hits give high values; pdr5 snq2 efflux-pump mutant strain. z-score at 10 µM. 140,000 tested, 0.21% active. AID 817, 2007;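 active = z-score above 3 at both the 24 hr and the 30 hr optical density reads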;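 also: z-score against mean and SD of all compound wells on the same plate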
Starred values were filed as active, the others as inactive; · = not tested or not shown; [ ] = remark or other dose.

SMILES	Phagocyt inh	Measles CPE	sdo1 growth
O=S1(=O)N=C(Oc2cccc3ccccc23)c2ccccc21	·	8.8	-0.01
COCCCNC(=O)CS(=O)Cc1nc(-c2cccc(OC)c2)oc1C (configuration not stated)	-0.5	38.9*	0.1
CS(=O)(=O)Oc1ccc(/C=N/NC(=O)c2ccncc2)cc1	-4.1	3.3	-0.03
CCn1ncc(Br)c1C(=O)Nc1sc2c(c1C(N)=O)CCC2	8.0	33.4*	-0.72
CCN(CC)CCNc1nc(-c2ccco2)c2c(c1C#N)CC(C)(C)OC2	-0.9	15.1	0.8
O=C(c1ccc(F)cc1)N1CCN(c2cc(=O)[nH]nc2-c2ccccc2)CC1	·	39.5*	0.84
C=C(C)c1cccc(C(C)(C)NC(=O)N2CCCCC2CC)c1 (configuration not stated)	-1.1	2.5	0.71
Cc1nc2ccc(NC(=O)c3cccc(C(F)(F)F)c3)cc2o1	-0.5	60.7*	0.44
COc1ccc(OC)c(-n2c(SCC(=O)NCc3ccco3)nnc2-c2c[nH]c3ccccc23)c1	0.0	13.9	-0.13
COC(=O)c1c(C)c2c(C)cc3ccccn3c-2c1C(=O)OC	1.6	5.9	0.74
O=C(CSc1ccc2c(c1)OCCO2)NC(=O)Cc1ccccc1	-4.4	4.9	-1.08
CCc1ccc(C(=O)NN(C(=O)c2ccc(CC)cc2)C(C)(C)C)cc1	-2.9	11.6	-0.14
Cc1ccc2cc(C)c3nnc(SCC(=O)c4cccs4)n3c2c1C	-0.5	7.3	-0.44
Cc1cc(C)n2nc(/C(C#N)=C/c3ccccc3)c(C#N)c2n1	0.9	7.9	-1.9
CC(C)(C)NC(=O)/C=C/c1ccc(C(F)(F)F)cc1	-2.1	10.8	-1.38
O=C(Cc1ccc(Br)cc1)Nc1ccccc1Cl	-0.9	5.0	0.01
O=C(Nc1ccc(C#Cc2ccccc2)cc1)C1CC1	0.4	58.2*	-0.78
CCN(CC)c1ccc(NC(=O)COc2ccc(C#N)cc2)cc1S(=O)(=O)Nc1ccc(OC)cc1	·	2.5	-0.59
Cc1ccc(-n2[nH]c(C)c(/C=N/c3ccccn3)c2=O)cc1	·	4.4	0.68
O=C(CCN1C(=O)c2ccccc2C1=O)N1CCN(C2c3ccccc3-c3ccccc32)CC1	-0.3	4.7	-2.15
C#CCOc1ccccc1CNc1ccccc1	-2.6	11.3	0.44
Cc1cc(C(=O)CN2C(=O)NC3(CCCc4ccccc43)C2=O)c(C)n1C (configuration not stated)	1.3	5.2	-0.08
CC(C)(C)NS(=O)(=O)c1ccc2c(c1)oc(=O)c1cc(S(=O)(=O)NC(C)(C)C)ccc12	-0.4	7.1	0.01
COc1cc(C(=O)NCC(=O)OCC(=O)c2ccc[nH]2)cc(OC)c1OC	-0.8	17.4	-0.74
CC1(C)Cc2c(C#N)c(NCCc3ccccc3)nc(-c3ccco3)c2CO1	-0.7	52.6*	-0.49
SMILES	Phagocyt inh	Measles CPE	sdo1 growth
C/C(=N\O)C(=O)NCCN(C)C	-9.1	18.0	1.19
Cc1ccnc(NC(=O)c2c(-c3ccccc3Cl)noc2C)c1	-1.2	24.0*	-0.26
O=C(CCS(=O)(=O)c1ccc(Br)cc1)Nc1ccccn1	-3.6	21.8	1.39
CCOC(=O)c1nn(-c2ccc(OCC)cc2)c2nc(-c3ccco3)c(C#N)c(=O)n12	-3.3	6.1	-0.53
Cc1ccc(NC(=O)c2noc3c2CCc2ccccc2-3)cc1	-0.6	13.0	0.86
CN(c1ccccc1)S(=O)(=O)c1cccc(NC(=O)Nc2ccc(Cl)cc2C#N)c1	-9.2	24.6*	-0.53
c1cc2c(cc1Oc1nc(N3CCOCC3)nc(N3CCOCC3)n1)OCO2	0.1	0.4	-0.85
Cc1cc(C)cc(-n2nnnc2SCC(=O)N2CCOCC2)c1	·	3.2	0.68
CC[n+]1c(-c2ccc(C)cc2)csc1Nc1c(C)n(C)n(-c2ccccc2)c1=O	-9.3	30.1*	0.06
Cn1cc(Br)c(C(=O)Nc2c(F)c(F)c(F)c(F)c2F)n1	-5.3	22.5	-0.66
CCOc1ccccc1OCCCOc1ccc(C)cc1Br	-4.3	33.5*	0.16
Cc1ccc(-n2nc(C(=O)c3ccccc3)n3c(=O)cc(-c4ccccc4)nc23)cc1	2.1	26.1*	-0.99
O=C(Nc1ccc2c(c1)OCO2)C1CCN(Cc2cnn(-c3ccccc3)c2-n2cccc2)CC1	-0.6	5.0	0.58
COc1ccc(C(=O)NCC(=O)OCC(=O)c2cc(OC)c(OC)c(OC)c2)cc1OC	9.7	43.8*	0.62
O=C(NCC(=O)N(c1ccc2c(c1)OCO2)C(C(=O)NC1CCCC1)c1cccs1)c1ccco1 (configuration not stated)	0.7	66.0*	0.92
COCCn1c(=S)[nH]c2cc(C(=O)N3CCC(C(N)=O)(N4CCCCC4)CC3)ccc2c1=O	-0.5	11.1	0.18
CCCC(=O)Nc1ccc(Cl)c(NC(=S)NC(=O)c2ccco2)c1	-6.5	7.5	0.36
COc1ccc(CCNC(=O)COC(=O)c2ccc(Br)o2)cc1OC	0.1	4.4	-0.62
Cc1ccc(C)c(Cn2nnc3c(=O)[nH]c(C4CCCN(C(=O)C5CCC5)C4)nc32)c1 (configuration not stated)	-0.2	2.3	-0.02
Cc1ccc(NC(=O)c2ccc(-c3nn(C)c(=O)c4ccccc34)cc2)cc1	0.1	30.6	-0.81
O=C(CCN1Cc2ccccc2C1)c1ccc2c(c1)OCCO2	-0.4	17.2	0.62
CC(CCc1ccccc1)NC(=O)C1CCCN(c2nnc(-n3cccc3)s2)C1 (configuration not stated)	·	35.1*	-0.22
CCOC(=O)Cn1nc(-c2ccccc2)ccc1=O	-2.2	37.9	-0.25
N#C/C(=C/c1cc(Br)cs1)C(=O)NCC1CCCO1 (configuration not stated)	5.9	36.9*	0.41
COc1ccc(NC(=O)Nc2cc(C)ccc2OC(F)F)c(OC)c1	·	17.8	-0.44
SMILES	Phagocyt inh	Measles CPE	sdo1 growth
Cc1cc(N2CCN(C(c3ccccc3)c3ccc(Cl)cc3)CC2)n2ncnc2n1 (configuration not stated)	·	4.6	-1.34
CC(C)CCNC(=O)Cc1c(C(=O)O)[nH]c2ccc(Cl)cc12	-0.9	45.5*	1.56
O=C1Nc2ccc(NS(=O)(=O)c3cccs3)c3cccc1c23	0.0	44.1*	0.39
O=C(NC1CCCC1)C(c1ccncc1)N(Cc1ccccc1)C(=O)Cc1cccs1 (configuration not stated)	-0.1	6.6	-0.15
O=[N+]([O-])c1cc(/C=N/O)ccc1Sc1ccccc1	·	6.9	-1.71
O=C(CSc1nc2ccccc2c(=O)n1Cc1ccco1)N1CCN(c2ccccc2)CC1	-2.5	44.6*	-1.43
O=C(Nc1cnn(Cc2ccccc2)c1)NC12CC3CC(CC(C3)C1)C2	-1.7	23.1*	0.25
O=C(CSc1nnnn1-c1cccc2ccccc12)N1CCOCC1	-0.8	36.2*	0.14
O=C(Nc1ccc(S(=O)(=O)Nc2ccc(Cl)cc2)cc1)C1CCCO1 (configuration not stated)	-1.9	39.6*	0.1
Cn1cc(Br)c(C(=O)Nc2nccs2)n1	-1.7	31.7*	-0.67
OC(COCCOc1ccc(Br)cc1)CN1CCN(Cc2ccccc2)CC1 (configuration not stated)	-1.3	10.4	-0.75
Cc1ccc2[nH]c3c(NCCN4CCOCC4)ncnc3c2c1	-5.7	9.1	1.87
CCCC1CCC(=NNC(=O)OC(C)(C)C)CC1 (configuration not stated)	-14.6	12.9	0.19
Cc1ccc(C(=O)N2CCN(C3c4cccc5cccc(c45)C3NS(=O)(=O)c3ccccc3)CC2)cc1 (configuration not stated)	·	55.2*	-0.75
